The full data set covers some 7,900 targets. This sample favours those with a hit. About 0.6% of all pairs of compound and target were hits. Unmarked numbers belong to inactive results.
What was measured:
Experiment in all cases: log2 fold change, soluble protein after heating vs DMSO (PISA); higher = thermal stabilisation; K562 cells, 10 uM, 30 min; active = over 0.2 and 3.5 SD of the protein, either way, in both replicates (recomputed)
[1] = compound: CC1=C(C=C(C=C1)NC(=O)C2=CC(=CC=C2)C(C)(C)C#N)NC3=CC4=C(C=C3)N=CN(C4=O)C
In short: (§1)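 K562 cells (2×10^6 cells/mL) were treated with 10 μM compound for 30 min, and aliquots were heated for 3 min over 48°C-58°C. Pooled aliquots were extracted in PBS with 0.5% NP-40 at 4°C, and the supernatant after 21,000xg for 90 min was measured by TMTpro 16plex LC-MS/MS with channel sums equalised. Reported thermal stability, relative to control samples and from duplicates, is a log2 fold change.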

[2] = compound: CC1=C(C=C(C=C1)NC(=O)C2=CC(=CC=C2)N(C)C)NC(=O)C3=CC=C(C=C3)O
In short: as §1

[3] = compound: CC1=CC=C(C=C1)SC2=C3C=C(SC3=CN=C2)C(=O)N
In short: as §1

[4] = compound: CC1=NC(=CC=C1)C2=C(N=C(N2)C(C)(C)C)C3=CC4=NC=CN=C4C=C3
In short: as §1

Nexturastat A = compound: CCCCN(Cc1ccc(C(=O)NO)cc1)C(=O)Nc1ccccc1 [Nexturastat A]
In short: as §1

vemurafenib = compound: CCCS(=O)(=O)Nc1ccc(F)c(C(=O)c2c[nH]c3ncc(-c4ccc(Cl)cc4)cc23)c1F [vemurafenib]
In short: as §1

[5] = compound: CCCS(=O)(=O)Nc1ccc(F)c(C(=O)c2c[nH]c3ncc(Cl)cc23)c1F
In short: as §1

[6] = compound: CCCc1cc(C)[nH]c(=O)c1CNC(=O)c1cc(-c2ccnc(N3CCN(C)CC3)c2)cc2c1cnn2C(C)C
In short: as §1

givinostat = compound: CCN(CC)Cc1ccc2cc(COC(=O)Nc3ccc(C(=O)NO)cc3)ccc2c1 [givinostat]
In short: as §1

barasertib = compound: CCN(CCCOc1ccc2c(Nc3cc(CC(=O)Nc4cccc(F)c4)[nH]n3)ncnc2c1)CCOP(=O)(O)O [barasertib]
In short: as §1

[7] = compound: CC[C@@H]1C(=O)N(C)c2cnc(Nc3ccc(C(=O)NC4CCN(C)CC4)cc3OC)nc2N1C1CCCC1
In short: as §1

volasertib = compound: CC[C@@H]1C(=O)N(C)c2cnc(Nc3ccc(C(=O)N[C@H]4CC[C@H](N5CCN(CC6CC6)CC5)CC4)cc3OC)nc2N1C(C)C [volasertib]
In short: as §1

[8] = compound: CC[C@H](C)N1C=C(C2=C(C=C(C=C21)C3=CN=C(C=C3)N4CCNCC4)C(=O)NCC5=C(C=C(NC5=O)C)C)C
In short: as §1

epoxomicin = compound: CC[C@H](C)[C@@H](C(=O)N[C@@H]([C@@H](C)O)C(=O)N[C@@H](CC(C)C)C(=O)[C@]1(CO1)C)NC(=O)[C@H]([C@@H](C)CC)N(C)C(=O)C [epoxomicin]
In short: as §1

[9] = compound: CCn1c(C(=O)N(C2CC2)C2CC2)cc2c3c(ncn3C)c(Nc3cc(C)n(C)n3)nc21
In short: as §1

[10] = compound: CCn1cc(-c2ccnc3[nH]c(-c4cccc(CN(C)C)c4)cc23)c(-c2ccc(NC(=O)N(C)C)cc2)n1
In short: as §1

[11] = compound: CN(C)CC(=O)Nc1ccc2[nH]c(=O)c3ccccc3c2c1
In short: as §1

rosiglitazone = compound: CN(CCOC1=CC=C(C=C1)C[C@H]2C(=O)NC(=O)S2)C3=CC=CC=N3 (racemic) [rosiglitazone]
In short: as §1

[12] = compound: CN1C2=C(C3=C1C(=O)N(N=C3)CC4=CC(=CC=C4)N)SC(=C2)S(=O)C
In short: as §1

[13] = compound: CN1CCC(CNc2ccc3ncc(-c4cccc(OC(F)(F)F)c4)n3n2)CC1
In short: as §1

Chain of UniProt Q00688 (Q00688 whole entry, looked up): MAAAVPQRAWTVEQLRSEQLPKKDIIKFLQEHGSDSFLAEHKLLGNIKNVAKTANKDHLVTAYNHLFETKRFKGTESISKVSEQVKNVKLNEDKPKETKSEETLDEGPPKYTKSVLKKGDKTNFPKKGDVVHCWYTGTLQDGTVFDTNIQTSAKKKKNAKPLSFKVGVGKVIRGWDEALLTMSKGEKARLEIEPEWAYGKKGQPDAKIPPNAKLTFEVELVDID
Chain of UniProt P63218 (P63218 whole entry, looked up): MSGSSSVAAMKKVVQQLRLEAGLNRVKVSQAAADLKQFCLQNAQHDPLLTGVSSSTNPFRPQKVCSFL
Chain of UniProt P00390 (P00390 whole entry, looked up): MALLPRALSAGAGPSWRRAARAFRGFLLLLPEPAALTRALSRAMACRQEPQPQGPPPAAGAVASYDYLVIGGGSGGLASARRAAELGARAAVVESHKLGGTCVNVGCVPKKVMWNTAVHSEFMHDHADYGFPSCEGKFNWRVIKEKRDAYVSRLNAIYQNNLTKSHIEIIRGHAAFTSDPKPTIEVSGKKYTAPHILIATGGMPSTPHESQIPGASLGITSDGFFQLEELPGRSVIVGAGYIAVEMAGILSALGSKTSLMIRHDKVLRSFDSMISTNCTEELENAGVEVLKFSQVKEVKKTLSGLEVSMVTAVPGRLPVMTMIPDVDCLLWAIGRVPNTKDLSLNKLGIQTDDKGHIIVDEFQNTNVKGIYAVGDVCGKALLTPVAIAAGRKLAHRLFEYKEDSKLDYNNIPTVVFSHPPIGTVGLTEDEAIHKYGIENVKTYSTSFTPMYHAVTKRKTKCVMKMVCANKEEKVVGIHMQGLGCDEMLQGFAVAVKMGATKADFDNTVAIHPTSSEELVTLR
Chain of UniProt P29083 (P29083 whole entry, looked up): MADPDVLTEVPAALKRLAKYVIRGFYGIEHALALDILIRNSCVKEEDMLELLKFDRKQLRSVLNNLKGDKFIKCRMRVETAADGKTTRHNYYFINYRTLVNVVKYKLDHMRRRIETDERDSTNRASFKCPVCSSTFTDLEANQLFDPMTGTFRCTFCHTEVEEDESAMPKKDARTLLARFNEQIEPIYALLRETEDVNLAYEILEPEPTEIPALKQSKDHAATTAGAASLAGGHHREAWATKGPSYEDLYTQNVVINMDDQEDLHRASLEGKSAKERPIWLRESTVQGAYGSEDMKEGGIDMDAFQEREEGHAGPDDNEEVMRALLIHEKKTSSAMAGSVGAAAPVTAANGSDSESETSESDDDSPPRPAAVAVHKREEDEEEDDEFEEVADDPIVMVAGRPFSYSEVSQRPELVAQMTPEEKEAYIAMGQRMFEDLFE
Chain of UniProt P36915 (P36915 whole entry, looked up): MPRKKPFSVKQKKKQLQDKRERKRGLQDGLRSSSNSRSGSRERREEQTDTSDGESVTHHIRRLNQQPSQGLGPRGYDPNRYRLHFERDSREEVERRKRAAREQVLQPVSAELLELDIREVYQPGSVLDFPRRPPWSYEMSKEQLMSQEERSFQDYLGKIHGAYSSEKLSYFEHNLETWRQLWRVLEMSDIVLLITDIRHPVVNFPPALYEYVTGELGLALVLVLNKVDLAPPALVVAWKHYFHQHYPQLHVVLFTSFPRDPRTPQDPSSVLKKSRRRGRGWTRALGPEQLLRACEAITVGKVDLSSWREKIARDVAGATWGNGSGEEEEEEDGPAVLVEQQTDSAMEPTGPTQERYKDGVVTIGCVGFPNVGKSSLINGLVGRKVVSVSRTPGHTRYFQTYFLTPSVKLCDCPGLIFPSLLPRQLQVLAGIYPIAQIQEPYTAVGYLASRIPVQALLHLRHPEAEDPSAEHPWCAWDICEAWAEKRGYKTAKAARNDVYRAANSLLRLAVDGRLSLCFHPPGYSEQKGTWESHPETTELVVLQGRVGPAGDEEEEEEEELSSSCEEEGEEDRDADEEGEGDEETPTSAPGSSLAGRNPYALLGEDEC
Chain of UniProt P85037 (P85037 whole entry, looked up): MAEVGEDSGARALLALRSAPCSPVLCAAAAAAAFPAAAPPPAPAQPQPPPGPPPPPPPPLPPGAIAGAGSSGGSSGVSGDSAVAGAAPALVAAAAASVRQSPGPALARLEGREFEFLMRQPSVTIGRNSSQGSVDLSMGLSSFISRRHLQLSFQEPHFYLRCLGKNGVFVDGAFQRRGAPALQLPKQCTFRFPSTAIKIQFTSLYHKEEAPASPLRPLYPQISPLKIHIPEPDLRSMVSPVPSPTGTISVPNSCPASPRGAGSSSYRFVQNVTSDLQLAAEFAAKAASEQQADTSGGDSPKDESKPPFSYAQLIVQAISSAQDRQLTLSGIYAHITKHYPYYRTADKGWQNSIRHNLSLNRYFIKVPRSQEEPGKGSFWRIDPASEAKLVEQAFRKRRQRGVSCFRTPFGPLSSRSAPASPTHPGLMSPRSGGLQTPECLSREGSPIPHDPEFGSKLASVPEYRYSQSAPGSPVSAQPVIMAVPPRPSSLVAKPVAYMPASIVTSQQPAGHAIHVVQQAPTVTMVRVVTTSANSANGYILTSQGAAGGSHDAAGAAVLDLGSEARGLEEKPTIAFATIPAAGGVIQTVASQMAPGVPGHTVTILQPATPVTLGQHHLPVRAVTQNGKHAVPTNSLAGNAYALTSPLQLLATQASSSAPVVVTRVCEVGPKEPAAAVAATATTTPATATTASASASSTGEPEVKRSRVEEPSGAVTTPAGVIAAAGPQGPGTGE
Chain of UniProt O00165 (O00165 whole entry, looked up): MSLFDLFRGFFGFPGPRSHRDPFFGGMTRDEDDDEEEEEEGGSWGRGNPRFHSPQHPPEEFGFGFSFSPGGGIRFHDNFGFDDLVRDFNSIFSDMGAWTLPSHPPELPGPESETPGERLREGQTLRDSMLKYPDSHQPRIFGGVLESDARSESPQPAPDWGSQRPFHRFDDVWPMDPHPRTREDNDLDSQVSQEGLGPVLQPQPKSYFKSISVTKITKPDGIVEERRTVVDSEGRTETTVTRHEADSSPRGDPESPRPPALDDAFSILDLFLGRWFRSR
Chain of UniProt Q1KMD3 (Q1KMD3 whole entry, looked up): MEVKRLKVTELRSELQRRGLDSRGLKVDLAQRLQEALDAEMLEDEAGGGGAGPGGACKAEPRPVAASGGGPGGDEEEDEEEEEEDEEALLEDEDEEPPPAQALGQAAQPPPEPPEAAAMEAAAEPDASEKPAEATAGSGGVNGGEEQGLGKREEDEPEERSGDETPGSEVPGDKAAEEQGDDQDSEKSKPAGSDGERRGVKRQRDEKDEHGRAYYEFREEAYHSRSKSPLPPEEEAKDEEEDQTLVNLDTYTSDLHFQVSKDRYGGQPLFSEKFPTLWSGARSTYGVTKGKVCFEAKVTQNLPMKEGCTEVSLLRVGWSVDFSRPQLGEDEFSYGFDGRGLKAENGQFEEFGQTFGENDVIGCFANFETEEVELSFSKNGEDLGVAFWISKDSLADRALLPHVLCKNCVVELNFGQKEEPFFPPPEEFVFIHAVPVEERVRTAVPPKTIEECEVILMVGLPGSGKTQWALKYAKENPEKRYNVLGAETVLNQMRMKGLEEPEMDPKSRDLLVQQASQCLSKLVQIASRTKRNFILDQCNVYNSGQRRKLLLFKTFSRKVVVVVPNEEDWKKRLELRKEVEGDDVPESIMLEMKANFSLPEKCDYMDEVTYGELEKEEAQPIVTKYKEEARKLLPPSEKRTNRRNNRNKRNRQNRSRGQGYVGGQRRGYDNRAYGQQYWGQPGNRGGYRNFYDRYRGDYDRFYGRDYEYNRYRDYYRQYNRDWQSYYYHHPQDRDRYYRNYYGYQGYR
Chain of UniProt P23434 (P23434 whole entry, looked up): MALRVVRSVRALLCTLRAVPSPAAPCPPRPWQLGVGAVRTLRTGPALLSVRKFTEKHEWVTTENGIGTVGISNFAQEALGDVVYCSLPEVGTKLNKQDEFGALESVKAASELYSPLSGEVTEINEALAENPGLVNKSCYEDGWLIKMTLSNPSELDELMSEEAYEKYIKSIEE
Chain of UniProt Q92522 (Q92522 whole entry, looked up): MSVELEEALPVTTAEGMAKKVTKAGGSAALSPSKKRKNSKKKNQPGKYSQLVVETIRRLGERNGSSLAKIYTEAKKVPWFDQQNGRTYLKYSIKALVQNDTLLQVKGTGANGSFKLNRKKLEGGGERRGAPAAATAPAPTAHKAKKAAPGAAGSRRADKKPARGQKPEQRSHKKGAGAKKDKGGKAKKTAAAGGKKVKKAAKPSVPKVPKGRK
Chain of UniProt P78417 (P78417 whole entry, looked up): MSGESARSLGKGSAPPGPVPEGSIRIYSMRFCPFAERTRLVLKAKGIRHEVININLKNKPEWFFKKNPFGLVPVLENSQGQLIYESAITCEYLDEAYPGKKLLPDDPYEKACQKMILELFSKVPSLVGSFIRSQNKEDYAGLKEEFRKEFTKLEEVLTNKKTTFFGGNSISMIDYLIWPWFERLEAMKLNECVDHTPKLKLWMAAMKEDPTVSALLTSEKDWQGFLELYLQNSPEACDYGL
Chain of UniProt Q9Y6M1 (Q9Y6M1 whole entry, looked up): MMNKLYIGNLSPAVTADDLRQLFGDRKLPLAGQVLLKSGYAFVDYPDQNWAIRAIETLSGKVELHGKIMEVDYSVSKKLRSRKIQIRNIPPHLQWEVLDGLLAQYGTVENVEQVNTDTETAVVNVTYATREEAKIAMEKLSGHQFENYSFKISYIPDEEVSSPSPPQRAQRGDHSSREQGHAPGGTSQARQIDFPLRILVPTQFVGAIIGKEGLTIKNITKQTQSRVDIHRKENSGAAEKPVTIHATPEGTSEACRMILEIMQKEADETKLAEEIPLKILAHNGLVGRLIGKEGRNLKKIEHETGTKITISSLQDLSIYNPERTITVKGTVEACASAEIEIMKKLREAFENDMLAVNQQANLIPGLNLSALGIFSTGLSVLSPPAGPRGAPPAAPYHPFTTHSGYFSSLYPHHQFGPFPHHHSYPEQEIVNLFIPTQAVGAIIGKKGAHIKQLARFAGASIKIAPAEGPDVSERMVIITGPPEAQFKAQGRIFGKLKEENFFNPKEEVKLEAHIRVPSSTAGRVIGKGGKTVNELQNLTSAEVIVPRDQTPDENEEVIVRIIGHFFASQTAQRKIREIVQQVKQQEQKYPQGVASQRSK

| Target | log2 fold change [1] | log2 fold change [2] | log2 fold change [3] | log2 fold change [4] | log2 fold change (Nexturastat A) | log2 fold change (vemurafenib) | log2 fold change [5] | log2 fold change [6] | log2 fold change (givinostat) | log2 fold change (barasertib) | log2 fold change [7] | log2 fold change (volasertib) | log2 fold change [8] | log2 fold change (epoxomicin) | log2 fold change [9] | log2 fold change [10] | log2 fold change [11] | log2 fold change (rosiglitazone) | log2 fold change [12] | log2 fold change [13] |
| --- | --- | --- | --- | --- | --- | --- | --- | --- | --- | --- | --- | --- | --- | --- | --- | --- | --- | --- | --- | --- |
| GSTO1 (UniProt P78417) | -0.031 | 0.002 | 0.03 | 0.03 | -0.121 | 0.02 | 0.017 | 0.15 | -0.043 | 0.016 | 0.005 | 0.08 | 0.009 | 0.013 | 0.036 | -0.052 | -0.007 | 0.018 | -0.082 | 0.084 |
| FKBP3 (UniProt Q00688) | 0.024 | 0 | 0.009 | 0.122 | -0.002 | -0.015 | -0.041 | -0.013 | -0.023 | -0.02 | 0.006 | 0.075 | 0.03 | 0.037 | 0 | -0.001 | 0.001 | -0.002 | -0.065 | 0.015 |
| GNL1 (UniProt P36915) | 0.019 | -0.014 | 0.032 | 0.036 | -0.031 | -0.01 | 0.081 | 0.002 | -0.033 | 0.017 | -0.095 | -0.229 (active) | 0.027 | 0.008 | -0.006 | -0.1 | 0.024 | 0.01 | -0.083 | -0.053 |
| FKBP4 (UniProt Q02790) | 0.032 | -0.037 | 0.015 | 0.045 | -0.027 | 0.032 | 0.06 | -0.009 | 0.012 | 0.013 | -0.066 | -0.136 | 0.07 | 0.033 | -0.01 | -0.051 | 0.019 | 0.042 | -0.04 | -0.119 |
| FOXK1 (UniProt P85037) | 0.323 | -0.01 | -0.362 | -0.063 | -0.091 | 0.097 | 0.182 | -0.129 | -0.025 | -0.221 | 0.429 | -0.017 | 0.035 | 0.027 | -0.094 | 0.041 | -0.001 | -0.077 | -0.289 | 0.456 |
| HECTD1 (UniProt Q9ULT8) | 0.04 | -0.068 | 0.144 | -0.023 | 0.273 (active) | -0.04 | 0.126 | 0.054 | 0.038 | 0.048 | 0.107 | -0.221 | 0.063 | 0.012 | -0.041 | 0 | 0.016 | 0.056 | 0.17 | -0.054 |
| GSR (UniProt P00390) | -0.011 | 0.022 | 0.016 | 0.007 | -0.073 | -0.027 | 0.02 | -0.026 | -0.253 (active) | -0.03 | 0.04 | 0.034 | -0.038 | 0.001 | -0.023 | -0.008 | -0.018 | 0.024 | -0.071 | -0.02 |
| GCSH (UniProt P23434) | -0.024 | 0.047 | 0.279 | 0.006 | -0.06 | 0.079 | -0.021 | -0.139 | 0 | -0.095 | 0.055 | 0.065 | -0.078 | 0.005 | 0.05 | 0.023 | 0.028 | 0.053 | 0.012 | -0.338 (active) |
| GAPVD1 isoform 6 (UniProt Q14C86) | 0.004 | -0.041 | 0.046 | 0.019 | 0.025 | 0.007 | 0.13 | 0.047 | 0.047 | 0.034 | -0.12 | -0.585 (active) | 0.034 | -0.015 | -0.061 | -0.016 | 0.038 | 0.034 | 0.083 | -0.197 |
| HAX1 (UniProt O00165) | -0.018 | -0.101 | 0.03 | -0.058 | 0.066 | -0.012 | 0.082 | 0.045 | 0.009 | 0.046 | -0.087 | -0.393 (active) | -0.011 | -0.018 | -0.031 | 0.084 | 0.05 | 0.023 | 0.012 | -0.584 (active) |
| FUCA1 (UniProt P04066) | 0.03 | 0.009 | 0.021 | 0.092 | -0.054 | -0.007 | 0.066 | -0.016 | 0 | 0.012 | -1.33 (active) | -1.73 (active) | -0.061 | -0.03 | 0.007 | -0.006 | -0.025 | -0.008 | -0.017 | -0.141 |
| HNRNPUL2 (UniProt Q1KMD3) | 0.009 | 0.008 | -0.074 | -0.032 | 0.109 | -0.047 | -0.027 | -0.002 | 0.047 | -0.027 | 0.172 | 0.135 | -0.023 | -0.084 | -0.036 | 0.092 | -0.012 | -0.007 | 0.131 | -0.013 |
| GNG5 (UniProt P63218) | 0.147 | -0.17 | -0.02 | 0.074 | 0.068 | 0.038 | 0.004 | 0.022 | -0.063 | -0.064 | 0.105 | 0.033 | -0.117 | 0.556 (active) | 0.059 | 0.004 | -0.07 | -0.045 | -0.014 | 0.144 |
| GTF2E1 (UniProt P29083) | -0.005 | -0.057 | 0.011 | 0.115 | 0.024 | 0.05 | 0.082 | -0.006 | 0.091 | 0.166 | -0.267 | -0.567 (active) | 0.096 | -0.015 | -0.062 | 0.023 | 0.072 | 0.033 | -0.034 | -0.084 |
| H1FX (UniProt Q92522) | 0.081 | -0.059 | -0.106 | -0.222 | 0.278 | -0.083 | -0.077 | 0.176 | -0.034 | -0.129 | 0.166 | 0.415 | -0.003 | -0.201 | -0.026 | 0.041 | -0.115 | -0.156 | 0.287 | 0.129 |
| IGF2BP2 (UniProt Q9Y6M1) | 0.009 | -0.001 | -0.008 | -0.094 | 0.383 | 0.065 | 0 | -0.011 | 0.153 | -0.041 | 0.176 | -0.076 | -0.063 | -0.203 | 0.016 | 0.076 | 0.01 | -0.044 | 0.432 | -0.016 |

Source: the supplement of paper PMC10849652
